Rows were chosen to be rich in hits. Some 18% of all compounds tested hit in one or more screens of this group.
Six1-Eya2 blk = qHTS Assay for Inhibitors of the Six1/Eya2 Interaction; Homeobox protein SIX1 (Homo sapiens) + Protein phosphatase EYA2 (Homo sapiens), …; AlphaScreen GST-Six1/His-Eya2 binding, biochemical; hits give low values; activity change, % (no concentration beside the values); 0.56% of 360,000 active; AID 651725, 2012; in the data active means activity change below about -65%; inconclusive means mostly about -30% to -63%
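GST-Six1 + His-Eya2 (5X stock: 250/500 nM); Tris pH 8.0, 300 mM NaCl, 0.05% BSA, 0.02% Tween 20; GSH donor/Ni acceptor beads; 1 h 37 °C dark; AlphaScreen readout.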
TDP1 cell noCPT = qHTS for Inhibitors of human tyrosyl-DNA phosphodiesterase 1 (TDP1): qHTS in cells in absence of CPT; DT40 Tdp1-/- hTDP1 cells, no CPT, ATP luminescence, 48 h; Potency, µM (highest dose often 46.2 µM), for the others: top-dose activity change, negative = growth inhibition, hits mostly inhibitors; 15% of 420,000 active; further: potency means the concentration at half of the fitted maximal effect; nearly all actives have a fitted effect of over 55% in size
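Growth kinetics read by CellTiter-Glo luminescence after ≥48 hr at 37 °C. Cells: DT40 Tdp1-/- stably carrying human TDP1, 400 per well, compound exposure in the absence of CPT (DMSO vehicle).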
TDP1 block = qHTS Assay for Inhibitors of Tyrosyl-DNA Phosphodiesterase (TDP1) | recombinant TDP1, AlphaScreen DNA substrate cleavage | Tyrosyl-DNA phosphodiesterase 1 (Homo sapiens), Q9NUW8 | Potency, µM (doses to about 130 µM), without a hit: top-dose activity change, negative = inhibition, most hits filed as inhibitors | 0.28% of 350,000 active; further: potency means the concentration at half of the fitted maximal effect; nearly all actives have a fitted effect of over 40% in size
Target sequence (Q9NUW8 whole entry, looked up): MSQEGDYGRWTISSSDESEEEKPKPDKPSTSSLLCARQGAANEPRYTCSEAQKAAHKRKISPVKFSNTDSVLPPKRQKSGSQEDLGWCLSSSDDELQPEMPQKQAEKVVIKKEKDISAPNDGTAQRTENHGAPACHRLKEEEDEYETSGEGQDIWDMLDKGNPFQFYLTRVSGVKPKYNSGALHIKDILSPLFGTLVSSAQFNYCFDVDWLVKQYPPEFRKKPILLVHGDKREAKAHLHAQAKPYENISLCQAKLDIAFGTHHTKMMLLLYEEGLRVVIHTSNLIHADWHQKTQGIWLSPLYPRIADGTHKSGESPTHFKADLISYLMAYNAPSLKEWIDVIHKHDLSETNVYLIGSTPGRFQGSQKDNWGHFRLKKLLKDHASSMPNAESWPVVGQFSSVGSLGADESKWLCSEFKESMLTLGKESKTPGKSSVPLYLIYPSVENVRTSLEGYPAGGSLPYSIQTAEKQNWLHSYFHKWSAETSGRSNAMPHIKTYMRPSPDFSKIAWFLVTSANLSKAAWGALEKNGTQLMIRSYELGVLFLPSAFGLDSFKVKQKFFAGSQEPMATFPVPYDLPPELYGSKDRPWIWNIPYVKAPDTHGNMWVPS
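Signal: AlphaScreen proximity between streptavidin donor and anti-FITC acceptor beads on intact substrate. Reaction: Tdp1 1 nM, substrate 15 nM final, 5 min RT after 15 min compound preincubation.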
CtBP-E1A inh = qHTS Assay for Inhibitors of the CtBP/E1A Interaction; CtBP / adenovirus E1A interaction (AlphaScreen); AlphaScreen GST-E1A/His-CtBP binding, 1536-well; hits give low values; activity change, % (test concentration not listed); 0.49% of 340,000 active; AID 651724, 2012; in the data active means activity change below about -65%; inconclusive means mostly about -30% to -63%
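Protein mix (5X: 125 nM each GST-E1A, His-CtBP) was incubated with pinned compound 2 h at 37 deg C in dark, in 50 mM Tris pH 8.0 buffer with 300 mM NaCl. Glutathione donor and nickel acceptor beads followed; AlphaScreen signal read after 1 h.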
DT40 TDP1 CPT = qHTS for Inhibitors of human tyrosyl-DNA phosphodiesterase 1 (TDP1): qHTS in cells in presence of CPT. chicken DT40 Tdp1-/-;hTDP1 cells + 20 nM CPT, ATP luminescence, 48 h. Potency, µM (titrated, usually from 46.2 µM), inactives show top-dose activity change, negative = growth inhibition, hits mostly inhibitors. 12% of 420,000 active; further: potency means the concentration at half of the fitted maximal effect; nearly all actives have a fitted effect of over 55% in size
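Chicken DT40 Tdp1-/- cells complemented with human TDP1, 400 cells/well, exposed to compounds plus 20 nM camptothecin for at least 48 h at 37 C; viability read as ATP content by CellTiter-Glo luminescence.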
IL-1B inflam inh = qHTS for Inhibitors of Inflammasome Signaling: IL-1-beta AlphaLISA Primary Screen. activity change, % at 57.5 µM. THP-1 LPS/ATP IL-1B secretion, AlphaLISA, 16 h; hits give low values. 4.7% of 360,000 active; in the data active means activity change below about -50%; inconclusive means mostly about -30% to -49%
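Secreted IL-1B measured by AlphaLISA bead assay after 16 h compound exposure of THP-1 cells; compounds (final up to 57.5 uM) added 1 h before LPS (250 ng/mL) and ATP (1.25 mM) stimulation; lower signal means less secretion.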
Active calls of the source: *; ? = inconclusive; · = no result given; ! = not confirmed by another sample; [ ] = remark or other dose. Unless noted, the call rests on the fitted dose curve; in most records, active means well fitted curve in the direction sought with a large enough effect; inconclusive means small, poorly fitted or top-dose-only effect, or another doubt; inactive means no such curve, though single readings can be large; an effect the other way counts as inactive or inconclusive. On the % scale 0 is the no-effect control and ±100 the full control effect.

SMILES | Six1-Eya2 blk | TDP1 cell noCPT | TDP1 block | CtBP-E1A inh | DT40 TDP1 CPT | IL-1B inflam inh
Cc1ccccc1C(=O)NCCc1nnc(SCC(=O)Nc2nc(-c3ccccc3)cs2)n1C | 4 | ? | 0% | 3 | -25% | 2
CCCC(=O)Nc1ccc(NC(=S)NC(=O)c2cccs2)cc1 | ? | -9% | 0% | -3 | -15% | -15
Cc1cccc(C(=O)N2CCCC(N3CCN(c4cccc(Cl)c4)CC3)C2)n1 (centres undefined) | -3 | ? | 3% | 4 | ? | 23
COC(=O)c1sc(NC(=O)c2cc3c(s2)CCCC3)nc1C | 2 | 21µM* | 5% | 2 | -16% | -52*
COC(=O)C(C)N1C(=O)S/C(=C/c2cc(C)n(C(C)C)c2C)C1=O (centres undefined) | -26 | ? | 10% | -23 | 16µM* | -12
CCOc1cc(/C=N/NC(=O)c2cc(C3CC3)[nH]n2)ccc1O | -9 | 0% | 5% | -6 | 3% | -7
CCC(CC)c1nn2c(=O)cc(COc3ccc(NC(=O)c4ccccc4Cl)cc3)nc2s1 | · | 2.3µM* | -6% | · | ? | ·
OCCN(CCO)c1ccc2ccccc2c1 | 1 | 2% | 6% | -6 | -23% | 18
CC(=NNS(=O)(=O)c1ccc([N+](=O)[O-])cc1)c1ccc(C)cc1 | -4 | -1% | · | -3 | 23% | 3
O=C(Nc1cccc(OC(=O)c2cccnc2)c1)c1cccnc1 | -16 | 10µM* | 3% | 15 | 10µM* | 8
CCCCCCn1c(SCCC)nc2c1c(=O)[nH]c(=O)n2C | 5 | 10µM* | 3% | 5 | -23% | 17
Cc1c(C(=O)OCc2ccccc2)[nH]c2c1C(=O)CC(c1ccc(C(C)(C)C)cc1)C2 (centres undefined) | · | 18µM* | -4%[12.3 µM] | · | ? | ·
CCn1c(=O)c2c(cnn2C)c2ccccc21 | -4 | ? | -1% | -3 | 7.3µM* | -5
COc1cc(CN(C(=O)COc2ccc(Cl)cc2)c2ccccn2)cc(OC)c1OC | · | 8.2µM* | -1% | · | 18µM* | ·
Cc1ccc(C(=O)NCCCNC(=O)COc2ccc(Cl)cc2)cn1 | 18 | 0% | · | -2 | -9% | 64
COc1ccc(N(CC(=O)NCCc2ccc(C)cc2)S(=O)(=O)c2c(C)noc2C)cc1 | -1 | ? | 0% | · | 21µM* | -11
CCc1ccc(-c2cc3c(=O)n(CC(=O)NCCCN4CCN(CC)CC4)nc(C)n3n2)cc1 | 0 | ? | 1% | 1 | 18µM* | ?
COc1ccc(-c2cc(-c3ccc(Cl)cc3)n[nH]2)c(O)c1 | -1 | ? | · | 0 | ? | ?
Cc1ccc(OCCn2c(CCNC(=O)C3CCCCC3)nc3ccccc32)cc1 | · | · | 3% | · | · | ·
CN1C(=S)N(c2ccccc2)C(=O)/C1=C/c1ccco1 | -6 | ? | 6% | 6 | ? | 2
CCOC(=O)c1ccccc1NC(=O)/C=C/c1cc(OC)c(OC)c(OC)c1 | 20 | 6.5µM* | 3% | -1 | -20% | -7
CCOC(=O)C1(C)CCCN(C(=O)Cc2ccc3ccccc3c2)C1 (centres undefined) | 3 | 9.2µM* | · | 22 | 29µM* | 43
Cc1cc(N2CCN(C)CC2)nc2ccc(NC(=O)CCC(=O)NCc3ccco3)cc12 | -13 | -15% | 3% | -12 | -23% | -13
CCOC(=O)C1CCCN(S(=O)(=O)c2ccc(OC)c3ccccc23)C1 (centres undefined) | 3 | ? | 7% | 10 | -15% | 50
NC(=S)NNC(=O)C12CC3CC(CC(C3)C1)C2 | 2 | 25% | 0% | 0 | 0% | 20
SMILES | Six1-Eya2 blk | TDP1 cell noCPT | TDP1 block | CtBP-E1A inh | DT40 TDP1 CPT | IL-1B inflam inh
COCCCCC(=NOCCN)c1ccc(C(F)(F)F)cc1 | · | 24µM* | 9%[56.1 µM] | · | 13µM* | ·
CCOc1cc(N2CCOCC2)c(OCC)cc1NC(=O)COc1cccc(CC)c1 | -27 | 8.2µM* | 6% | · | 18µM* | 15
COc1ccc(CCNC(=O)CN2C(=O)c3ccccc3C2=O)cc1 | 2 | -5% | 2% | 0 | 2% | -1
Cc1ccc(S(=O)(=O)Nc2cc3c(cc2NCc2ccccc2)n(C)c(=O)n3C)c(C)c1 | · | 23µM* | 12% | · | 8.2µM* | ·
O=C(Cn1cnc2sc(-c3ccccc3)cc2c1=O)NCc1ccccc1 | 4 | 5.2µM* | 6% | -5 | 3.7µM* | 41
CCc1ccc(C(=O)Nc2ccc(C)c(NS(C)(=O)=O)c2)cc1 | -1 | -17% | 0% | · | -2% | ?
Cc1[nH]c2ccccc2c1C(=O)CN1C(=O)C(=O)N(Cc2ccco2)C1=O | -27 | -1% | 4% | 7 | 1% | 19
COc1ccc(CNC(=O)CN(C)S(=O)(=O)c2ccc3c(c2)c(=O)n(C)c(=O)n3C)cc1 | -6 | 16µM*! | 3% | 3 | ? | 28
CC(C)c1ccc(COc2ccc(C(=O)N3CCOCC3)cc2)cc1 | 5 | 23µM* | -5% | · | ? | -6
O=C(NC(=S)Nc1ccc(CN2CCOCC2)cc1)c1cccc([N+](=O)[O-])c1 | -18 | -23% | 0% | 1 | 0% | 32
C#CCN(C[C@@H]1[C@@H](OC(=O)NCc2ccco2)[C@@H](OC(=O)NCc2ccco2)CN(C(=O)OC(C)C)N1C(=O)OC(C)C)S(=O)(=O)c1ccc(C)cc1 | 13 | 9.2µM* | · | 3 | 15µM* | -98*
COc1cc(-c2nc(Cn3nnc(C(=O)Nc4cc(C)cc(C)c4)c3C)c(C)o2)cc(OC)c1OC | · | 12µM* | 1% | · | ? | ·
Cc1ccccc1N(CC(=O)Nc1ccccc1C(=O)NCc1ccco1)S(=O)(=O)c1ccccc1 | -9 | 16µM* | 1% | 18 | ? | -3
OC(c1ccc(Cl)c(F)c1)c1ncc(-c2cccc(C(F)(F)F)c2)[nH]1 (centres undefined) | -3 | 23µM* | · | -6 | ? | 0
COC(=O)c1ccc(CSc2nnc(C)s2)cc1 | -6 | 10µM* | 2% | -4 | 12µM* | 0

Source: PubChem (National Center for Advancing Translational Sciences (NCATS))
